Some of the results follow. Unmarked numbers belong to inactive results. Active and inactive are the calls of the source. Cut-off read from the data, not from the text of the source, unless noted: active = activation above about 45%; inactive = the rest.
molecular target: Sphingosine 1-phosphate receptor 4 (Homo sapiens) (UniProt O95977); test: S1P4 receptor antagonists, human, confirmation, cell-based (AID 1524; in the data active = inhibition above about 30%); settings: S1P4-expressing cell line, antagonist mode, reporter read-out; at 4.98 µM; active compounds read high
Sequence (O95977 whole entry, looked up): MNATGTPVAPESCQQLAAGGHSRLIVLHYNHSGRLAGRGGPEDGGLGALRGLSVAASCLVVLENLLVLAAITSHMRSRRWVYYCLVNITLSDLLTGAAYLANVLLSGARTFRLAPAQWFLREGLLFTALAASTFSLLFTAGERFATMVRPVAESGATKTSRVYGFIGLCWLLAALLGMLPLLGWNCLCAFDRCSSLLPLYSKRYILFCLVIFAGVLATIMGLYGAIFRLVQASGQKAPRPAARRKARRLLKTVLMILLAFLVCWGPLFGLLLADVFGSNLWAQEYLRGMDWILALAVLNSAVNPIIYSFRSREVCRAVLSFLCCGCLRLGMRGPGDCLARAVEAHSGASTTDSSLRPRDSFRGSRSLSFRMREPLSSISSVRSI

Structure (SMILES)	inhibition
Cc1cccc(NC(=O)c2ccc([N+](=O)[O-])o2)c1	79% (active)
O=C(Nc1ccccc1)c1nnsc1S(=O)(=O)c1ccc(Cl)cc1	116% (active)
O=C(/C=C/c1ccc(Cl)c([N+](=O)[O-])c1)c1ccc(O)cc1	102% (active)
CNc1ccc(SC#N)cc1	8.17%
Nc1nonc1-c1nc2ccccc2n1Cc1ccc(F)cc1	35.7% (active)
CC1CC(C)CN(S(=O)(=O)c2cccc(C(=O)N3C(=O)c4cccc(N)c4C3=O)c2)C1 (centres undefined)	32.3% (active)
O=C1C=C(c2ccc(Cl)cc2)C(=O)N1Nc1ccccc1	119% (active)
CC1CC2=C(CC1/C=N/NC(N)=S)C(C)(C)CCC2 (centres undefined)	67.8% (active)

molecular target: Neuropeptide Y receptor type 2 (Homo sapiens) (UniProt P49146); test: NPY-Y2 potentiators or agonists, confirmation, cell-based (AID 1539; in the data active = activation above about 33%); settings: cell-based NPY-Y2 potentiator/agonist assay; at 3.6 µM; active compounds read high
Sequence (P49146 whole entry, looked up): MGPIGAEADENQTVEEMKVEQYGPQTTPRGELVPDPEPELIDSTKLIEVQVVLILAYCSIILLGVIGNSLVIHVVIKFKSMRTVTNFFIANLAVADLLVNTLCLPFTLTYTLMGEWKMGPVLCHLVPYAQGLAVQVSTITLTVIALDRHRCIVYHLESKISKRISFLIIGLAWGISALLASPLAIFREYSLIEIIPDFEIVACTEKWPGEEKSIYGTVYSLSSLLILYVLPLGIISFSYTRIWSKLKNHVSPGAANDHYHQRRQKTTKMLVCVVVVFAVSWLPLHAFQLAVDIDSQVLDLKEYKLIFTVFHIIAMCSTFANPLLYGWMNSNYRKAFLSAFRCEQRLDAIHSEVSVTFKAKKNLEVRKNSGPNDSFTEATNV

Structure (SMILES)	activation
CC(=O)c1ccc2c(c1)OCCOCCOc1ccc(C(C)=O)cc1OCCOCCO2	19.6%
CC(Nc1ccccc1)c1cccnc1 (centres undefined)	2.4%
Cc1ccc(CCNC(=O)C2CCN(S(=O)(=O)N3CCCC3)CC2)cc1	-1.21%
CN(C)c1ccc(CNC2C3CC4CC(C3)CC2C4)cc1 (centres undefined)	7.01%
O=C1NC(c2ccc(-c3ccccc3[N+](=O)[O-])o2)C(C(=O)c2ccc(Cl)cc2)C(O)(C(F)(F)F)N1 (centres undefined)	28.1%
O=C(Nc1sc2c(c1-c1nc3ccccc3[nH]1)CCCC2)C1CC1	19.1%
CN(Cc1ccccc1)C(=O)CCNC(=O)Cn1cnc2ccccc2c1=O	11.1%
O=C(NCc1ccccc1)c1ccc(S(=O)(=O)Nc2cccc(C(F)(F)F)c2)cc1	10.8%
COc1cc(NC(=O)c2ccccc2NS(=O)(=O)c2ccc(Cl)s2)cc(OC)c1	0.49%
COc1ccc2nc(NC(=O)NC3CCCCC3)sc2c1	40.8% (active)
N/C(=N\S(=O)(=O)c1cc(C(F)(F)F)cc(C(F)(F)F)c1)c1cccs1	20.3%

molecular target: Sphingosine 1-phosphate receptor 1 (Homo sapiens) (UniProt P21453); test: S1P1 receptor antagonists, human, counter-screen for S1P4 antagonist project, cell-based (AID 1564; in the data active = inhibition above about 40%;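 note: receptor stimulated with S1P near its EC80; 0% = agonist stimulated wells and 100% = vehicle only wells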); settings: cell-based S1P1 antagonist counterscreen, at 4.98 µM, active compounds read high
Sequence (P21453 whole entry, looked up): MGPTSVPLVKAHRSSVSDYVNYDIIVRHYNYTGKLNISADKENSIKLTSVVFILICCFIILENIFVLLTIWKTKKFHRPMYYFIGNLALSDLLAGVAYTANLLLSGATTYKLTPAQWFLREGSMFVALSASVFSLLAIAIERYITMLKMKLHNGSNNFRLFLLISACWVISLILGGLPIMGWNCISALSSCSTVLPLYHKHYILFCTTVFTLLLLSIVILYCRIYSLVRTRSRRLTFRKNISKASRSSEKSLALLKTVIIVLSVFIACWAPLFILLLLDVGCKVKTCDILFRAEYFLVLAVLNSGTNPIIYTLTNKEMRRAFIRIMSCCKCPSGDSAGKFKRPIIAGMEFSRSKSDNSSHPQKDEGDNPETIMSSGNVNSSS

Structure (SMILES)	inhibition
Cc1cccc(NC(=O)c2ccc([N+](=O)[O-])o2)c1	20.2%
O=C(Nc1ccccc1)c1nnsc1S(=O)(=O)c1ccc(Cl)cc1	37.5%
O=C(/C=C/c1ccc(Cl)c([N+](=O)[O-])c1)c1ccc(O)cc1	14.6%
CNc1ccc(SC#N)cc1	-1.31%
Nc1nonc1-c1nc2ccccc2n1Cc1ccc(F)cc1	33%
CC1CC(C)CN(S(=O)(=O)c2cccc(C(=O)N3C(=O)c4cccc(N)c4C3=O)c2)C1 (centres undefined)	8.25%
O=C1C=C(c2ccc(Cl)cc2)C(=O)N1Nc1ccccc1	63% (active)
CC1CC2=C(CC1/C=N/NC(N)=S)C(C)(C)CCC2 (centres undefined)	7.02%

molecular target: Neuropeptide Y receptor type 1 (Homo sapiens) (UniProt P25929); test: NPY-Y1 potentiators or agonists, counter-screen for NPY-Y2 potentiator project, cell-based, fluorescence (AID 1651); settings: Y1 HEK293-CNG cells, membrane potential fluorescence; at 3.6 µM; active compounds read high;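 note: cells stimulated with submaximal NPY then isoproterenol with phosphodiesterase inhibitor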
Sequence (P25929 whole entry, looked up): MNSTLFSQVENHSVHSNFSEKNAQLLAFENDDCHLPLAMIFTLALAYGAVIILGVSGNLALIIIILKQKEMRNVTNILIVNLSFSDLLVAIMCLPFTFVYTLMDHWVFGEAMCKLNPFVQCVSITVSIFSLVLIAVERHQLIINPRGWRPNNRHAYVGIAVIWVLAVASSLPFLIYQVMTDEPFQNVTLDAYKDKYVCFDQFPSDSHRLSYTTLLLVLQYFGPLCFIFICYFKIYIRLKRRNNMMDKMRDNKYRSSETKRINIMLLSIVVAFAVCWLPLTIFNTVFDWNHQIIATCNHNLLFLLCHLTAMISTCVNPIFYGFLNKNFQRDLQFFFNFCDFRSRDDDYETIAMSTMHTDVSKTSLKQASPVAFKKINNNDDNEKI

Structure (SMILES)	activation
CC(=O)c1ccc2c(c1)OCCOCCOc1ccc(C(C)=O)cc1OCCOCCO2	25.9%
CC(Nc1ccccc1)c1cccnc1 (centres undefined)	-7.91%
Cc1ccc(CCNC(=O)C2CCN(S(=O)(=O)N3CCCC3)CC2)cc1	-6.28%
CN(C)c1ccc(CNC2C3CC4CC(C3)CC2C4)cc1 (centres undefined)	-7.77%
O=C1NC(c2ccc(-c3ccccc3[N+](=O)[O-])o2)C(C(=O)c2ccc(Cl)cc2)C(O)(C(F)(F)F)N1 (centres undefined)	38.7%
O=C(Nc1sc2c(c1-c1nc3ccccc3[nH]1)CCCC2)C1CC1	30.4%
CN(Cc1ccccc1)C(=O)CCNC(=O)Cn1cnc2ccccc2c1=O	33.4%
O=C(NCc1ccccc1)c1ccc(S(=O)(=O)Nc2cccc(C(F)(F)F)c2)cc1	17%
COc1cc(NC(=O)c2ccccc2NS(=O)(=O)c2ccc(Cl)s2)cc(OC)c1	-30.1%
COc1ccc2nc(NC(=O)NC3CCCCC3)sc2c1	66.1% (active)
N/C(=N\S(=O)(=O)c1cc(C(F)(F)F)cc(C(F)(F)F)c1)c1cccs1	29.6%

molecular target: Neuropeptide Y receptor type 1 (Homo sapiens) (UniProt P25929); test: NPY-Y1 direct agonists, selectivity assay for NPY-Y2 potentiator project, cell-based, fluorescence (AID 1702;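 active = activation above the mean of DMSO-only control wells plus 3 SD, cut at about 18% in these data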;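 note: cells stimulated with 1 µM isoproterenol plus the PDE inhibitor Ro 20-1724; 0% = isoproterenol with DMSO and no NPY and 100% = 40 nM NPY; Y1 agonists lower the membrane potential dye signal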); settings: HEK293 Y1-CNGC, membrane potential fluorescence, agonism; at 3.6 µM; active compounds read high

Structure (SMILES)	activation
CC(=O)c1ccc2c(c1)OCCOCCOc1ccc(C(C)=O)cc1OCCOCCO2	36.5% (active)
CC(Nc1ccccc1)c1cccnc1 (centres undefined)	-5.76%
Cc1ccc(CCNC(=O)C2CCN(S(=O)(=O)N3CCCC3)CC2)cc1	-10.2%
CN(C)c1ccc(CNC2C3CC4CC(C3)CC2C4)cc1 (centres undefined)	-11.2%
O=C1NC(c2ccc(-c3ccccc3[N+](=O)[O-])o2)C(C(=O)c2ccc(Cl)cc2)C(O)(C(F)(F)F)N1 (centres undefined)	30.5% (active)
O=C(Nc1sc2c(c1-c1nc3ccccc3[nH]1)CCCC2)C1CC1	27.3% (active)
CN(Cc1ccccc1)C(=O)CCNC(=O)Cn1cnc2ccccc2c1=O	11.4%
O=C(NCc1ccccc1)c1ccc(S(=O)(=O)Nc2cccc(C(F)(F)F)c2)cc1	12%
COc1cc(NC(=O)c2ccccc2NS(=O)(=O)c2ccc(Cl)s2)cc(OC)c1	-29%
COc1ccc2nc(NC(=O)NC3CCCCC3)sc2c1	72.5% (active)
N/C(=N\S(=O)(=O)c1cc(C(F)(F)F)cc(C(F)(F)F)c1)c1cccs1	15.7%
